A selection: hits, their analogues and other compounds. The true share with any hit is near 2.1%.
FUS yeast rescue: rescues growth of FUS-expressing yeast; S. cerevisiae FUS-expressing, growth rescue, OD600, 24 h; Potency, µM (highest dose often 76.6 µM), hits mostly activators; 0.24% of 390,000 active; AID 1347120;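 note: plate controls were DMSO vehicle for no effect and reference control for full effect; nearly all actives have a fitted effect of over 55% in size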
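Galactose (2%) drives FUS expression in yeast precultured in raffinose; seeding density OD 0.005. Test compounds incubated 24hr at 30C and 99% humidity before absorbance at 600 nm was measured.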
TDP43 rescue: rescues yeast growth from TDP-43 toxicity; Potency, µM (doses to about 46.1 µM), inactives show at the highest dose growth rescue (activation), usual class: activators; 1.8% of 410,000 active; TDP-43 expressing yeast growth rescue, BacTiter-Glo, 24 h; note: % of control where 0% means no effect; nearly all actives have a fitted effect of over 50% in size
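Yeast expressing TDP-43 (pregrown in raffinose, seeded at OD600=0.02 in galactose medium) exposed to compounds 24 hr at 30 deg C. Growth read by BacTiter-Glo luminescence; rescue of toxicity appears as increased signal.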
Abeta rescue: restores growth of yeast expressing A-beta42 peptide | Potency, µM (series often up to 46.1 µM), usual class: activators | yeast expressing A-beta42, growth rescue, OD600, 48 h; response scale: 0% DMSO, 100% iron-clioquinol control | 0.063% of 410,000 active; note: nearly all actives have a fitted effect of over 55% in size
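Growth rescue measured by 600 nm absorbance after 48 h yeast culture at 30 C with compound. Values normalized between DMSO and an equimolar ferric chloride plus clioquinol control.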
aSyn rescue: alpha-synuclein toxicity inhibition in yeast; Yeast expressing alpha-synuclein, growth rescue, BacTiter-Glo, 24 h; Potency, µM (titrated, usually from 46.1 µM), inactives show top-dose growth rescue (activation), most hits filed as activators; 0.14% of 370,000 active; AID 652106; note: % of control where 0% means no effect; nearly all actives have a fitted effect of over 65% in size
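Screening used galactose-induced yeast with toxic alpha-synuclein levels, exposed to compound for 24 hr at 30 deg C. Cell growth, read with BacTiter-Glo luminescence, gave the measured signal.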
Starred values were filed as active, the others as inactive; [ ] = dose if it differs, or a comment. Calls come from the whole dose curve; as a rule, active = well fitted curve in the direction sought with a large enough effect; inconclusive = small, poorly fitted or top-dose-only effect, or another doubt; inactive = no such curve, though single readings can be large; an effect the other way counts as inactive or inconclusive. Potency is the fitted concentration of half-maximal effect.

What do the screens show for `COC(=O)[C@@]1(Cc2ccccc2)[C@H]2C(=O)N(Cc3ccccc3)C(=O)[C@H]2[C@H]2CN=C(SCC3CC3)N21`?
FUS yeast rescue: inactive; TDP43 rescue: 15.8%; Abeta rescue: inactive; aSyn rescue: 2.1%

Results for COc1ccc(-c2nc(SCc3ccccc3)n(S(C)(=O)=O)n2)cc1 ?
FUS yeast rescue: inactive; TDP43 rescue: 2.82µM*; Abeta rescue: inactive

How did O=C(O)C=C1CCN(c2ncc(C(F)(F)F)cc2Cl)CC1 do in these assays?
FUS yeast rescue: inactive; TDP43 rescue: 12.6µM*; Abeta rescue: inactive; aSyn rescue: 12.8%

Results for COc1cc2ccccc2cc1C(=O)N1CCN(c2nc3ccc(F)cc3s2)CC1 ?
FUS yeast rescue: inactive; TDP43 rescue: 12.6µM*; Abeta rescue: inactive

Results for Cc1cccc(NS(=O)(=O)c2ccc3c(c2)CC(C)N3C(=O)C2CCC2)c1C (configuration not stated) ?
FUS yeast rescue: inconclusive; TDP43 rescue: 20µM*; Abeta rescue: inactive

What do the screens show for `COc1ccccc1N1CCN(C(=O)c2ccc(-c3ccccc3)cc2)CC1`?
FUS yeast rescue: inactive; TDP43 rescue: 17.8µM*; Abeta rescue: inactive; aSyn rescue: 9.3%

Results for CCCCOC(=O)n1c(=O)oc2ccccc21 ?
FUS yeast rescue: inactive; TDP43 rescue: 5.5%; Abeta rescue: inactive[9.22 µM]; aSyn rescue: -4.1%

What do the screens show for `CCOC(=O)c1c(NC(=O)OC)sc(C(=O)N(CC)CC)c1C`?
FUS yeast rescue: inactive; TDP43 rescue: -7.3%; Abeta rescue: inactive; aSyn rescue: -1.2%

Results for Cc1ncc([N+](=O)[O-])n1CC(O)CCl (configuration not stated) ?
FUS yeast rescue: inactive; TDP43 rescue: 18.2%; Abeta rescue: inactive; aSyn rescue: 1.7%

What do the screens show for `COc1ccc(-c2nnn3c2nc(NCCc2ccc(OC)c(OC)c2)c2ccccc23)cc1`?
FUS yeast rescue: inactive; TDP43 rescue: 0.9%; Abeta rescue: inactive

How did Cc1cc(=O)n(CC(=O)N2CCN(c3ccc(F)cc3)CC2)c2c1c(C)nn2C do in these assays?
FUS yeast rescue: inactive; TDP43 rescue: 11.2µM*; Abeta rescue: inactive

How did FC(F)(F)c1nc(Sc2ncccc2C(F)(F)F)n[nH]1 do in these assays?
FUS yeast rescue: inactive; TDP43 rescue: 12.6µM*; Abeta rescue: inactive; aSyn rescue: -11.7%

What do the screens show for `Fc1ccc(C2=CC(c3ccc(Br)o3)n3ncnc3N2)cc1` (configuration not stated)?
TDP43 rescue: 17.8µM*; Abeta rescue: inactive; aSyn rescue: -4.7%

How did O=C1c2ccccc2C(=O)N1CCCc1c[nH]c2ccc(Cl)cc12 do in these assays?
TDP43 rescue: 10µM*; Abeta rescue: inactive; aSyn rescue: 5.2%

How did Fc1ccc2c(c1)C(c1ccncc1)=NNC(c1cccnc1)=N2 do in these assays?
FUS yeast rescue: inactive; TDP43 rescue: -8.1%; Abeta rescue: inactive

Results for CSc1nccc(-c2c(-c3ccc(Cl)cc3)noc2C)n1 ?
FUS yeast rescue: inactive; TDP43 rescue: 17.8µM*; Abeta rescue: inactive; aSyn rescue: -13.9%

How did CCOC(=O)c1sc(NC(=O)Nc2ccccc2F)nc1C do in these assays?
FUS yeast rescue: inactive; TDP43 rescue: 15.8%; Abeta rescue: inactive; aSyn rescue: -0.9%

Results for O=C1c2cc3c(cc2CCC1c1ccc2c(c1)OCO2)OCO3 (configuration not stated) ?
FUS yeast rescue: inactive; TDP43 rescue: 15.8µM*; Abeta rescue: inactive; aSyn rescue: -4.4%

How did Cc1ccc(O)c(C(=O)CC(=O)c2cccc(F)c2)c1 do in these assays?
FUS yeast rescue: inactive; TDP43 rescue: -49.1%; Abeta rescue: inactive; aSyn rescue: 15.8µM*

What do the screens show for `O=C(CN1CCCN(S(=O)(=O)c2ccc(F)cc2)CC1)Nc1cccc(F)c1`?
FUS yeast rescue: inactive; TDP43 rescue: -16.5%; Abeta rescue: inactive; aSyn rescue: -7.3%

How did O=[N+]([O-])c1ccc(-c2nc(-c3cccs3)c(-c3cccs3)[nH]2)cc1 do in these assays?
FUS yeast rescue: inactive; TDP43 rescue: 3.16µM*; Abeta rescue: inactive; aSyn rescue: -11.6%

Results for CC(NC(=S)Nc1cccc(C(F)(F)F)c1)C(C)(C)C (configuration not stated) ?
FUS yeast rescue: inactive; TDP43 rescue: 18.6%; Abeta rescue: 12.6µM*; aSyn rescue: -33.8%

Results for O=C(CSc1nccn1-c1cccc(Cl)c1)Nc1cccc2ccccc12 ?
FUS yeast rescue: inactive; TDP43 rescue: 15.8µM*; Abeta rescue: inactive

How did COc1ccccc1CNC(=O)c1cnc(N2CCCC2)nc1C do in these assays?
FUS yeast rescue: inactive; TDP43 rescue: inconclusive; Abeta rescue: inactive

What do the screens show for `C=CCOc1ccc(/C=C/C(=O)OCC(=O)NCCc2ccccc2)cc1`?
FUS yeast rescue: inactive; TDP43 rescue: 25.1µM*; Abeta rescue: inactive; aSyn rescue: 24.2%

What do the screens show for `CCCCc1nc(NCCNC(=O)c2ccco2)c(C#N)c2c1CSC(C)(C)C2`?
FUS yeast rescue: inconclusive; TDP43 rescue: inconclusive; Abeta rescue: inactive; aSyn rescue: -1.7%

Results for COc1ccc(Cc2nnc(SCC(=O)Nc3ccccc3C)n(N)c2=O)cc1 ?
FUS yeast rescue: inactive; TDP43 rescue: 3.9%; Abeta rescue: inactive; aSyn rescue: -11.3%

Results for CN(Cc1ccon1)C(=O)C1CCN(C2CCN(CCCc3ccccc3)CC2)CC1 ?
TDP43 rescue: 20.1%; Abeta rescue: inactive; aSyn rescue: 5.6%

How did Cc1ccc(C(=O)NC(=S)NNC(=O)COc2ccc([N+](=O)[O-])cc2)cc1 do in these assays?
FUS yeast rescue: inactive; TDP43 rescue: 20µM*; Abeta rescue: inconclusive; aSyn rescue: 11.5%

Results for Cc1ccc(NC(=O)CSc2nnc(-c3ccccc3F)n2-c2ccccc2)c(C)c1 ?
FUS yeast rescue: inactive

How did Nc1ccc(N2CCN(c3ccc(F)cc3)CC2)cc1 do in these assays?
FUS yeast rescue: inactive; TDP43 rescue: -11.7%; Abeta rescue: inactive; aSyn rescue: -3.1%

What do the screens show for `COC(=O)c1cc(C)sc1NC(=O)CCc1ccccc1`?
FUS yeast rescue: inactive; TDP43 rescue: 11.2µM*; Abeta rescue: inactive; aSyn rescue: 2.7%

How did Cc1ccc(C(=O)N/N=C\c2ccc3c(c2)OCO3)cn1 do in these assays?
FUS yeast rescue: inactive; TDP43 rescue: -16.5%; Abeta rescue: inactive; aSyn rescue: -0.8%

How did Cc1ccc(SCC(=O)c2c(C)nc3ccccn23)cc1 do in these assays?
FUS yeast rescue: inactive; TDP43 rescue: -15.8%[0.397 µM]; Abeta rescue: inactive; aSyn rescue: -0.6%

Bioassay records as filed in PubChem BioAssay.
